These results are taken from PubChem BioAssay (EPA / NIEHS).

Read-out in assay [1]: Collagen III, COL3A1 (gene 1281)
Put plainly: BSK_MyoF_CollagenIII: BioMAP Diversity Plus: MyoF Assay for Collagen III Biomarker Activity (AID 2284239). To be noted: primary human lung fibroblasts. In short, it runs like this: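 Human lung fibroblasts were dosed with chemicals and, 24 hours later, collagen III was measured by ELISA. Activity was fitted in the positive direction against the DMSO negative-control baseline.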

Read-out in assay [2]: Interleukin 17F (IL17F), IL17F (gene 112744)
Put plainly: BSK_BT_xIL17F: BioMAP Diversity Plus: BT Assay for Interleukin 17F (IL17F) Biomarker Activity (AID 2284243). To be noted: primary human B cells with PBMC. An outline of the steps: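 B cell/PBMC co-culture (human primary), 24 h compound exposure; sIL-17F by Luminex xMAP; gain-of-signal fit vs DMSO baseline.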

Read-out in assay [3]: Actin alpha 1 (ACTA1), ACTA1 (gene 58)
Put plainly: BSK_MyoF_ACTA1: BioMAP Diversity Plus: MyoF Assay for Actin alpha 1 (ACTA1) Biomarker Activity (AID 2284244). The conditions noted are these: primary human lung fibroblasts. In short, it runs like this: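 ELISA read-out of a-SMA in primary human lung fibroblast cultures, 24 h post-dosing. Activity scored in the positive direction versus DMSO baseline.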

Read-out in assay [4]: Interleukin 2 (IL2), IL2 (gene 3558)
Put plainly: BSK_BT_xIL2: BioMAP Diversity Plus: BT Assay for Interleukin 2 (IL2) Biomarker Activity (AID 2284245). The conditions noted are these: primary human B cells with PBMC. In short, it runs like this: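 Readout: supernatant IL-2 via Luminex xMAP after 24 h chemical dosing of a B cell/PBMC primary human co-culture. DMSO serves as negative control and baseline; increases in signal were fitted.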

Read-out in assay [5]: Basic fibroblast growth factor (bFGF), FGF2 (gene 2247)
Put plainly: BSK_MyoF_bFGF: BioMAP Diversity Plus: MyoF Assay for Basic fibroblast growth factor (bFGF) Biomarker Activity (AID 2284246). The conditions noted are these: primary human lung fibroblasts. In short, it runs like this: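 Primary human lung fibroblast culture, 24 h compound exposure; ELISA read-out of bFGF. Positive-direction fit vs DMSO baseline. Cytotoxicity: SRB stain (0.1% SRB, 10% TCA fixation, 560 nm) in parallel wells.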

Read-out in assay [6]: Collagen IV, COL4A1 (gene 1282)
Put plainly: BSK_MyoF_CollagenIV: BioMAP Diversity Plus: MyoF Assay for Collagen IV Biomarker Activity (AID 2284247). The conditions noted are these: primary human lung fibroblasts. An outline of the steps:
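ELISA read-out of Collagen IV in lung fibroblast cultures, 24 h post-dosing; gain of signal relative to DMSO vehicle baseline defines activity.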

Read-out in assay [7]: Plasminogen activator inhibitor-1 (PAI1), SERPINE1 (gene 5054)
Put plainly: BSK_MyoF_PAI1: BioMAP Diversity Plus: MyoF Assay for Plasminogen activator inhibitor-1 (PAI1) Biomarker Activity (AID 2284256).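 On outcome: PAI-1 protein level measured by ELISA in fibroblast cultures; PAI-1 read 24 h after compound addition.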 The conditions noted are these: primary human lung fibroblasts. An outline of the steps: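 ELISA read-out of PAI-1 from primary human lung fibroblast cultures 24 h after dosing; gain-of-signal fit versus DMSO control.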

Read-out in assay [8]: Interleukin-8 (IL8), CXCL8 (gene 3576)
Put plainly: BSK_MyoF_IL8: BioMAP Diversity Plus: MyoF Assay for Interleukin-8 (IL8) Biomarker Activity (AID 2284261). The conditions noted are these: primary human lung fibroblasts. An outline of the steps: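 ELISA read-out of IL-8 from primary human lung fibroblasts, 24 h post-dose; positive-direction curve fitting relative to DMSO vehicle baseline.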

Assay [9] can be described thus: BSK_MyoF_SRB: Viability Assessment in the BioMAP Diversity Plus: MyoF Assay (AID 2284267).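 Further: total protein by SRB absorbance in parallel cultures as cytotoxicity measure; cells assessed 24 h after compound addition.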 The conditions noted are these: primary human lung fibroblasts. An outline of the steps:
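Lung fibroblast cultures, 24 h post-dose; fix 10% TCA, stain 0.1% SRB, read 560 nm. Signal = total protein as cytotoxicity measure; fitted relative to DMSO negative control.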

Read-out in assay [10]: Matrix Metallopeptidase 1 (MMP1), MMP1 (gene 4312)
Put plainly: BSK_MyoF_MMP1: BioMAP Diversity Plus: MyoF Assay for Matrix Metallopeptidase 1 (MMP1) Biomarker Activity (AID 2284268). To be noted: primary human lung fibroblasts. In short, it runs like this: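 ELISA readout of MMP1 in primary human lung fibroblast cultures, 24 h post-dosing. Gain of signal versus DMSO vehicle control defines activity. Parallel SRB staining (0.1% after 10% TCA fixation, 560 nm) flags overt cytotoxicity.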

Read-out in assay [11]: TIMP metallopeptidase inhibitor 1 (TIMP1), TIMP1 (gene 7076)
Put plainly: BSK_MyoF_TIMP1: BioMAP Diversity Plus: MyoF Assay for TIMP metallopeptidase inhibitor 1 (TIMP1) Biomarker Activity (AID 2284269). To be noted: primary human lung fibroblasts. In short, it runs like this: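 TIMP-1 levels were determined by ELISA in human lung fibroblasts treated for 24 h. DMSO served as negative control and baseline for upward curve fitting.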

A short description of assay [12]: CCTE_Mundy_HCI_hNP1_Casp3_7: CCTE's Caspase-Glo 3/7 Assay in human neuroprogenitor cells for Apoptosis, Mundy Lab (AID 2284240). In short, it runs like this:
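Apoptosis is scored by activated caspase-3/7 luminescence in WA09-derived neural progenitor cells, measured 26.5 h after chemical dosing. Values represent gain of signal relative to DMSO vehicle.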

The structures appear in SMILES notation. The source made the active and inactive calls. How the source made its calls: active means hit-call score of the fitted dose curve at least 0.9, where 1 is the maximum; inactive means score below 0.9.

Take `Cc1ccc(Nc2ccc(O)c3c2C(=O)c2ccccc2C3=O)cc1`: the outcome in assay [1], in [2], in [3], in assay [4], in [5] and in assay [6] was inactive. Moreover, the result in [7], in assay [8], in [9], in assay [10] and in [11] was inactive.
With `Cc1ccc(O)c(C(C)(C)C)c1`, the AC50 (usually the midpoint of the concentration-response curve, whichever way the signal moves) in assay [1] is 30.3 µM (active); in assay [3], 30.9 µM (active); in [5] it was 36.1 µM (active); in assay [7], 31.6 µM (active); in assay [9], 34.3 µM (active); in [11] it was 33.7 µM (active). In addition, the result in assay [2], in [4], in assay [6], in assay [8] and in assay [10] was inactive.
Turning to `CNC[C@H](O)c1cccc(O)c1`, the AC50 in assay [1] was 0.016 µM (active). The outcome in assay [2], in assay [3], in [4], in assay [5], in assay [6] and in assay [7] was inactive. In addition, the outcome in assay [8], in assay [9], in [10] and in assay [11] was inactive.
Consider `CC(C)c1ccc(C(C)C)cc1`, for which the result in assay [1], in assay [2], in [3], in [4], in [5] and in assay [6] was inactive. Moreover, the outcome in [7], in assay [8], in assay [9], in assay [10] and in [11] was inactive.
On to `CCn1c2ccccc2c2cc(N)ccc21`, for which the result in assay [1], in [2], in [3], in assay [4], in assay [5] and in [6] was inactive. Besides, the outcome in assay [7], in [8], in [9], in assay [10] and in [11] was inactive.
As for `CCCCCCCCCC=O`, the outcome in assay [1], in [2], in assay [3], in assay [4], in assay [5] and in assay [8] was inactive. Besides, the outcome in assay [9], in assay [10] and in assay [11] was inactive. The results for the concentration at half-maximal activity (AC50) in [6] and in assay [7] were 7.8 µM (active) and 0.016 µM (active), respectively.
As to `CC(C)Oc1ccccc1O`, the outcome in [1], in assay [2], in assay [3], in [4], in assay [5] and in assay [6] was inactive. Besides, the outcome in assay [7], in [8], in assay [9], in assay [10] and in assay [11] was inactive.
As for `C=C[Si](OCC)(OCC)OCC`, the result in assay [1], in assay [2], in [3], in assay [4], in assay [5] and in assay [6] was inactive. The result in assay [7], in assay [8], in assay [9], in assay [10] and in assay [11] was inactive.
For `O=C(O)C[C@H](O)C[C@H](O)/C=C/c1c(C2CC2)nc2ccccc2c1-c1ccc(F)cc1`, the AC50 in assay [1] is 2.16 µM (active); in assay [2] it was 3.26 µM (active); in [3] it was 1.37 µM (active); in assay [4] it was 5 µM (active); in [7] it was 5 µM (active); in assay [8], 1.1 µM (active). Besides, the AC50 in assay [9] is 3.1 µM (active); in assay [10], 0.498 µM (active). The result in assay [5], in [6] and in [11] was inactive.
`CCCCC(CC)COCCC#N` (centres undefined): the result in assay [1], in assay [2], in assay [3], in [4], in assay [5] and in assay [6] was inactive. In addition, the result in assay [7], in assay [8], in assay [9], in assay [10] and in assay [11] was inactive.
For the compound `Cc1ccc2n[nH]nc2c1`, the result in assay [1], in [2], in assay [3], in assay [4], in assay [5] and in [6] was inactive. Also, the outcome in assay [7], in assay [8], in [9], in assay [10] and in assay [11] was inactive.
For `O=P(c1ccccc1)(c1ccccc1)c1ccccc1`, the outcome in [1], in assay [2], in assay [3], in [4], in assay [5] and in assay [6] was inactive. Also, the result in [7], in assay [8], in assay [9], in assay [10] and in assay [11] was inactive.
Take `COC(=O)c1ccc(C)cc1`: the result in assay [1], in assay [2], in [3], in [4], in assay [5] and in [6] was inactive. In addition, the outcome in assay [7], in [8], in assay [9], in assay [10] and in assay [11] was inactive.
With `CCCCCCCCC=O`, the outcome in assay [1], in assay [2], in assay [3], in [4], in assay [5] and in assay [6] was inactive. Moreover, the result in assay [7], in [8], in assay [9], in assay [10] and in [11] was inactive.
For the compound `CCCCCCCCCCCCCCCCCC(=O)OCC(CC)CCCC` (centres undefined), the result in assay [1], in [2], in assay [3], in assay [4], in [5] and in assay [6] was inactive. Moreover, the result in assay [7], in assay [8], in assay [9], in assay [10] and in assay [11] was inactive.
As for `CC(=O)Nc1ccccc1O`, in assay [1], the AC50 is 0.016 µM (active). Also, the result in assay [2], in assay [3], in assay [4], in assay [5], in assay [6] and in assay [7] was inactive. Besides, the outcome in assay [8], in [9], in assay [10] and in [11] was inactive.
`BrC1CCC(Br)C(Br)CCC(Br)C(Br)CCC1Br` (centres undefined): the result in [1], in assay [3], in assay [5], in assay [6], in assay [7] and in assay [8] was inactive. In addition, the outcome in [9] and in assay [11] was inactive. The AC50 in [2] is 25 µM (active); in [4], 25.2 µM (active); in assay [10], 3.29 µM (active).
As for `C#C[C@]1(O)CC[C@H]2[C@@H]3CCC4=Cc5oncc5C[C@]4(C)[C@H]3CC[C@@]21C`, the AC50 in assay [1] is 28.1 µM (active); in [2] it was 25.3 µM (active); in [4], 28.6 µM (active); in assay [5] it was 30.8 µM (active); in [7], 3.97 µM (active); in [11] it was 35.8 µM (active). Besides, the result in assay [3], in assay [6], in assay [8], in assay [9] and in [10] was inactive.
Turning to `O=[N+]([O-])c1cc(C(F)(F)F)ccc1Cl`, the outcome in assay [1], in assay [2], in [3], in assay [4], in assay [5] and in assay [6] was inactive. Also, the result in assay [8], in assay [9], in assay [10] and in assay [11] was inactive. The AC50 in [7] is 0.11 µM (active).
On to `CC1COc2ccccc2N1C(=O)C(Cl)Cl` (centres undefined), for which the half-maximal activity concentration (AC50) was 29.6 µM (active) in assay [1]; 20 µM (active) in [3]; 2.33 µM (active) in assay [6]; 5.3 µM (active) in assay [7]; 16.1 µM (active) in [8]; 20 µM (active) in assay [9]. Moreover, the AC50 in [10] was 9.41 µM (active); in [11], 4.69 µM (active). The result in assay [2], in assay [4] and in assay [5] was inactive.
In the case of `N#Cc1ccc(CC(=NNC(=O)Nc2ccc(OC(F)(F)F)cc2)c2cccc(C(F)(F)F)c2)cc1`, the outcome in [1], in [12], in assay [2], in assay [3], in assay [4] and in assay [5] was inactive. The result in assay [6], in assay [7], in assay [8], in assay [9], in [10] and in assay [11] was inactive.
Turning to `CCCCC(CC)COC(=O)/C=C\C(=O)OCC(CC)CCCC` (centres undefined), the outcome in assay [1], in [2], in [3], in assay [5], in assay [6] and in [7] was inactive. The result in assay [8], in assay [9], in [10] and in assay [11] was inactive. Further, the AC50 in assay [4] was 20 µM (active).
For `CC(=O)O[C@]1(C(C)=O)CC[C@H]2[C@@H]3C[C@H](C)C4=CC(=O)CC[C@]4(C)[C@H]3CC[C@@]21C`, the outcome in [1], in [3], in assay [4], in [5], in assay [6] and in [7] was inactive. The outcome in [8], in assay [9], in assay [10] and in assay [11] was inactive. For the same compound, the AC50 in [2] was 10 µM (active).
